Measured values taken from PubChem BioAssay (NCI).
About 83,000 compounds went through this panel and 20% of them were active in at least one assay; those are over-represented in the sample as a whole.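 In brief: 96-well plates, 48 h treatment, single concentration, percent growth endpoint.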 Active and inactive are the calls of the source. Rule for the calls: active = growth percent below 10; inactive = the rest.

Experiments:
Experiment in all cases: NCI-60 one-dose screen, 48 h (100 = growth as untreated, 0 = no growth, -100 = all killed)
Settings in all cases: 10 µM unless noted
T-47D breast = test system: T-47D breast
BT-549 breast = test system: BT-549 breast
MDA-MB-435 melanoma = test system: MDA-MB-435 melanoma
SW-620 colon = test system: SW-620 colon
MCF7 breast = test system: MCF7 breast
HCT-116 colon = test system: HCT-116 colon
HCC-2998 colon = test system: HCC-2998 colon
KM12 colon = test system: KM12 colon

Measured: growth

Cc1cc(-c2ccc(N=Nc3c(S(=O)(=O)O)cc4cc(S(=O)(=O)O)cc(N)c4c3O)c(C)c2)ccc1N=Nc1cc(S(=O)(=O)O)c2ccccc2c1O
inactive: T-47D breast 99.6% | BT-549 breast 107% | MDA-MB-435 melanoma 104% | SW-620 colon 109% | MCF7 breast 92.2% | HCT-116 colon 96.4% | HCC-2998 colon 104% | KM12 colon 102%

CC(C)(C)OC(=O)N1C=C/C(=C\Cn2cc(-c3ccccc3)nn2)CC1
inactive: T-47D breast 41.1% | BT-549 breast 58.1% | MDA-MB-435 melanoma 85.2% | SW-620 colon 93.8% | MCF7 breast 65.5% | HCT-116 colon 74.1% | HCC-2998 colon 88.4% | KM12 colon 88.9%

Cc1cnc(N)nc1OCCNC(=O)c1cccc(-c2ccc(S(=O)(=O)Nc3ccc4c(c3)N(C(=O)C3CC3)CCC4)cc2)c1
inactive: T-47D breast 36.9% | BT-549 breast 66.2% | MDA-MB-435 melanoma 78.8% | SW-620 colon 99.1% | MCF7 breast 77.2% | HCT-116 colon 76.3% | HCC-2998 colon 77.4% | KM12 colon 75.2%

CCCCCn1c(C)cc(/C=C\c2ccc3cc(C)ccc3[n+]2C)c1C
active: T-47D breast -49.1% | BT-549 breast -29.9% | MDA-MB-435 melanoma -90.2% | SW-620 colon -35.9% | MCF7 breast -18.2% | HCT-116 colon -34.4% | HCC-2998 colon -70.1% | KM12 colon -72.4%

C[n+]1cccc(NC(=O)c2ccc3ccc4ccc(C(=O)Nc5ccc[n+](C)c5)nc4c3n2)c1
inactive: T-47D breast 12% | BT-549 breast 90.4% | MDA-MB-435 melanoma 67.8% | SW-620 colon 56% | MCF7 breast 54% | HCT-116 colon 43.1% | HCC-2998 colon 42% | KM12 colon 42.2%

CCOC(=O)c1nn(C2CCCCO2)c2ccc(NC(=O)CN3CCOCC3)cc12 (centres undefined)
inactive: T-47D breast 98.9% | BT-549 breast 101% | MDA-MB-435 melanoma 106% | SW-620 colon 104% | MCF7 breast 97.3% | HCT-116 colon 90.5% | HCC-2998 colon 109% | KM12 colon 105%

Cc1cccc(C[C@H](NC(=O)Nc2ccc(Cl)cc2F)C(=O)N[C@@H]2C(=O)N3C[C@H](OC(=O)CCN(C)C)C[C@H]3C(=O)N3CCCC[C@H]3C(=O)N[C@@H](C)C(=O)N3C[C@H](C)C[C@H]3C(=O)O[C@H]2C)c1
active: BT-549 breast 4.55% | HCT-116 colon -29%
inactive: T-47D breast 13.8% | MDA-MB-435 melanoma 14.6% | SW-620 colon 30.2% | MCF7 breast 13.4% | HCC-2998 colon 19% | KM12 colon 23%

CN(C)c1ccc(-c2ccc(-c3ccc(C(=N)N)cc3)s2)cc1
inactive: BT-549 breast 96.2%
active: T-47D breast -50.8% | MDA-MB-435 melanoma -77.6% | SW-620 colon -54.9% | MCF7 breast -55.3% | HCT-116 colon -45.3% | HCC-2998 colon -74.2% | KM12 colon -73%

c1cc2ccc1CNCCN1CCNCc3ccc(cc3)Oc3ccc(cc3)CNCCN(CCNCc3ccc(cc3)O2)CCNCc2ccc(cc2)Oc2ccc(cc2)CNCC1
active: T-47D breast -64.5% | MDA-MB-435 melanoma -96.3% | SW-620 colon -75.5% | MCF7 breast -75.4% | HCT-116 colon -89.7% | HCC-2998 colon -87.8% | KM12 colon -88.6%
inactive: BT-549 breast 82.1%

COc1ncc(-c2ccc3nc(N)n(-c4ccccc4C(F)(F)F)c(=O)c3c2)cc1S(=O)(=O)Nc1ccc(F)cc1F
inactive: T-47D breast 30.3% | BT-549 breast 49.1% | MDA-MB-435 melanoma 31.2% | SW-620 colon 34.2% | MCF7 breast 43.7% | HCT-116 colon 32.5% | HCC-2998 colon 39.7% | KM12 colon 21.1%

O=c1c2c3c(sc2n2cnnc2n1Cc1ccccc1)CCCC3
inactive: T-47D breast 38.4% | BT-549 breast 95.7% | MDA-MB-435 melanoma 113% | SW-620 colon 113% | MCF7 breast 96.6% | HCT-116 colon 122% | HCC-2998 colon 105% | KM12 colon 113%

CC(C)CCSc1nc(N)nc2nc[nH]c12
inactive: T-47D breast 89.1% | BT-549 breast 140% | MDA-MB-435 melanoma 116% | SW-620 colon 113% | MCF7 breast 96.1% | HCT-116 colon 92.9% | HCC-2998 colon 101% | KM12 colon 92.6%

C=C(C)[C@@H]1CC[C@]2(C(N)=O)CC[C@]3(C)[C@H](CC[C@@H]4[C@@]5(C)C/C(=C/c6cccnc6)C(=O)C(C)(C)[C@@H]5CC[C@]43C)[C@@H]12
active: T-47D breast 1.22% [100 µM] | MDA-MB-435 melanoma 0.0948% [100 µM] | SW-620 colon 3.53% [100 µM] | HCT-116 colon 5.4% [100 µM] | HCC-2998 colon -15.9% [100 µM] | KM12 colon -3.05% [100 µM]
inactive: BT-549 breast 14.1% [100 µM] | MCF7 breast 10.8% [100 µM]

Nn1c(Nc2ccc(S(=O)(=O)Nc3ncccn3)cc2)nnc(/C=C/c2c(O)ccc3ccccc23)c1=O
inactive: T-47D breast 70.9% | BT-549 breast 101% | MDA-MB-435 melanoma 95.2% | SW-620 colon 94% | MCF7 breast 76.6% | HCT-116 colon 89.9% | HCC-2998 colon 114% | KM12 colon 82.9%

COc1ncnc2c(-c3ccccc3)cn(COCc3ccccc3)c12
inactive: T-47D breast 14% | BT-549 breast 36.6% | MDA-MB-435 melanoma 29.7% | SW-620 colon 67.4% | MCF7 breast 48.1% | HCT-116 colon 41.7% | HCC-2998 colon 70% | KM12 colon 42.5%

COc1ccc(C(=O)/C=C/c2ccccn2)c(O)c1
inactive: T-47D breast 61.6% | BT-549 breast 76.5% | MDA-MB-435 melanoma 77.3% | SW-620 colon 43.4% | MCF7 breast 15.9% | HCT-116 colon 76.5% | HCC-2998 colon 93.6% | KM12 colon 51.1%

N#C/C(C(=O)c1ccccc1)=C1/C(=O)Nc2ccc(Br)cc21
inactive: T-47D breast 90.5% | BT-549 breast 99.2% | MDA-MB-435 melanoma 102% | SW-620 colon 97% | MCF7 breast 95.9% | HCT-116 colon 99.8% | HCC-2998 colon 99.7% | KM12 colon 105%

O=C(NNc1ccc(-c2ccccc2)nn1)c1ccc(F)cc1
inactive: T-47D breast 88.7% | BT-549 breast 95.1% | MDA-MB-435 melanoma 100% | SW-620 colon 100% | MCF7 breast 91% | HCT-116 colon 103% | HCC-2998 colon 102% | KM12 colon 102%

C=C(C)[C@@H]1CC[C@]2(C(=O)NCCCCCCN(CCCN)CCCN)CC[C@]3(C)[C@H](CC[C@@H]4[C@@]5(C)CC[C@H](OCCCN)C(C)(C)[C@@H]5CC[C@]43C)[C@@H]12
active: SW-620 colon 7.33% [100 µM]
inactive: T-47D breast 85.3% [100 µM] | BT-549 breast 118% [100 µM] | MDA-MB-435 melanoma 89.6% [100 µM] | MCF7 breast 14.5% [100 µM] | HCT-116 colon 12.6% [100 µM] | HCC-2998 colon 77.1% [100 µM] | KM12 colon 31.5% [100 µM]

CC1(C)NCCC[C@]2(C)[C@H]3C=CC4=C5C[C@](C)(CO)CC[C@]5(C)CC[C@@]4(C)[C@]3(C)CC[C@@H]12
active: T-47D breast -63.9% [100 µM] | BT-549 breast -87.9% [100 µM] | MDA-MB-435 melanoma -95.6% [100 µM] | SW-620 colon -80.7% [100 µM] | MCF7 breast -70.7% [100 µM] | HCT-116 colon -77.4% [100 µM] | HCC-2998 colon -78.8% [100 µM] | KM12 colon -85.5% [100 µM]

O=C1NC(=O)c2cc([N+](=O)[O-])cc3cccc1c23
inactive: T-47D breast 96.1% | BT-549 breast 96% | MDA-MB-435 melanoma 100% | SW-620 colon 98.2% | MCF7 breast 90% | HCT-116 colon 107% | HCC-2998 colon 107% | KM12 colon 105%

O=C(N/N=C/c1ccc([N+](=O)[O-])cc1)c1ccc(Br)o1
inactive: T-47D breast 131% | BT-549 breast 109% | MDA-MB-435 melanoma 108% | SW-620 colon 104% | MCF7 breast 71.2% | HCT-116 colon 99.4% | HCC-2998 colon 107% | KM12 colon 126%

C=C(C)[C@@H]1CC[C@]2(COCCCN)CC[C@]3(C)[C@H](CC[C@@H]4[C@@](C)(CCCNCCCN)[C@H](C(=C)C)CC[C@]43C)[C@@H]12
active: T-47D breast -60.6% [100 µM] | BT-549 breast -43.2% [100 µM] | MDA-MB-435 melanoma -68.5% [100 µM] | SW-620 colon -67% [100 µM] | MCF7 breast -47.9% [100 µM] | HCT-116 colon -31.7% [100 µM] | HCC-2998 colon -55% [100 µM] | KM12 colon -62.5% [100 µM]

NC(=O)c1cccc(-c2ccc(S(=O)(=O)Nc3ccc4c(c3)N(C(=O)C3CC3)CCC4)cc2)c1
active: MDA-MB-435 melanoma 1.89%
inactive: T-47D breast 26.1% | BT-549 breast 96.7% | SW-620 colon 32.3% | MCF7 breast 22.9% | HCT-116 colon 98.2% | HCC-2998 colon 64.5% | KM12 colon 18.9%

CN(C)CCCNc1nc(-c2cccc(C(Cl)(Cl)Cl)c2)nc(C(Cl)(Cl)Cl)n1
inactive: T-47D breast 109% | BT-549 breast 77.8% | MDA-MB-435 melanoma 105% | SW-620 colon 98.8% | MCF7 breast 93.5% | HCT-116 colon 92.9% | HCC-2998 colon 107% | KM12 colon 111%

COc1ccc(C2CC(c3cc(OC)c(OC)c(OC)c3)=NN2C(C)=O)cc1OCC(=O)Nc1nc2ccc(C(F)(F)F)cc2s1 (centres undefined)
inactive: T-47D breast 67.5% | BT-549 breast 47.5% | MDA-MB-435 melanoma 69.5% | SW-620 colon 84.7% | MCF7 breast 65% | HCT-116 colon 30.5% | HCC-2998 colon 92.3% | KM12 colon 64.5%

CCOc1cc(NC(=O)c2ccccc2)c(OCC)cc1N
inactive: T-47D breast 101% | BT-549 breast 130% | MDA-MB-435 melanoma 107% | SW-620 colon 109% | MCF7 breast 108% | HCT-116 colon 118% | HCC-2998 colon 112% | KM12 colon 105%

CCNC(=O)N1CCc2c(Cl)c3c(c(OC)c2[C@@H]1[C@H]1OCc2c1ccc(OC)c2OC)OCCO3
inactive: T-47D breast 20.5% | BT-549 breast 55.9% | SW-620 colon 17.5% | MCF7 breast 16.1% | HCT-116 colon 18.2% | HCC-2998 colon 61.1% | KM12 colon 18.7%
active: MDA-MB-435 melanoma -43.4%
